# Measured values taken from the supplement of paper PMC10338343.
# ± gives the standard deviation.
# Test system: EfPiwi piRISC loaded with L1MC piRNA (26 nt)
# Assay: pre-steady-state target cleavage rate (min^-1); auxiliary factor: 500 nM Ephydatia muelleri Gtsf1; guide: L1MC piRNA 5'p-UAACUAAAUACUAUGCAAGCUGUAGG; MIWI and MILI are mouse PIWI proteins and EfPiwi is from a freshwater sponge; tags in brackets are library labels; higher = faster piRNA-guided slicing of the target
# In short: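 The pre-steady-state cleavage rate was obtained by Cleave-'n-Seq with a burst-and-steady-state fit. A transcribed, DNA-blocked target RNA library (0.1 nM) was mixed with 1 nM active affinity-purified piRISC carrying one synthetic guide, with or without 500 nM GTSF1 partner protein, in HEPES–potassium acetate buffer at 33 °C for 0–8 or 0–960 min. Uncleaved targets were sequenced and normalised to depth and to weakly complementary targets, with three trials pooled and k3 capped at 0.0001 min^-1.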
row,Sequence,pre-steady-state target cleavage rate
1,UCCUGGAUGUGAUUGCAUAGUAUUUAGUUA,0.00623 ± 0.0031
2,UCCUGGAACAGCUUGCAUAGUAUUUAGUUUA,0.0245 ± 0.0071
3,UCCUCCUACAGCUUGCACAGUAUUUAGUUA,0.0475 ± 0.013
4,UCCUCCUACAGCUUGCAUAGUACUUAGUUA,0.013 ± 0.0053
5,UCCUGGAAGAGCUUGCAUUGUAUUUAGUUA,0.0104 ± 0.0029
6,UCCUCCUACAGCUUGCAUAGUAUUUAGUUA [g2:g26:cont:t1A],0.121 ± 0.034
7,UCCUGGUACAGCUUGCAUCGUAUUUAGUUA,0.00642 ± 0.0025
8,UCCUCCUACAGCAUGCAUAGUAAUUAGUUA,0.0115 ± 0.0038
9,UCCUGGAUCAGCAAGCAUAGUAUUUAGUUA,0.0107 ± 0.0038
10,UCCUGGAACAGCUUGCAUAGUUUUUAGUUA,0.00683 ± 0.0019
11,UCCUGGAUGAGCUUGCAUACUAUUUAGUUA,0.00682 ± 0.0019
12,UCCUGGCACAGCUUGCAUAGUAUUUAGUUA,0.0252 ± 0.0092
13,UCCUCCUACAGCUUGGAUAGUAUAUAGUUA,0.00941 ± 0.0032
14,UCCUGGAACAGGAAGCAUAGUAUUUAGUUA,0.00471 ± 0.002
15,UCCUGGAACAGGCUUGCAUAGUAUUUAGUUA,0.0145 ± 0.0037
16,UCCUGGAUGUCCUAUGCAUAGUAUUUAGUUA,0.00508 ± 0.0022
17,UCCUGGUACAGCUUGCCUAGUAUUUAGUUA,0.00475 ± 0.0026
18,UCCUGGUACAGCUUGCUUAGUAUUUAGUUA,0.0165 ± 0.0049
19,UCCUGGAACAGCUUGGUUAGUAUUUAGUUA,0.0135 ± 0.005
20,UCCUGGUACAGCUUGCAUAGUAGUUAGUUA,0.00515 ± 0.0021

row,Sequence,pre-steady-state target cleavage rate
1,UCCUGCUAGAGCUUGCAUAGUAAUUAGUUA,0.00471 ± 0.0019
2,UCCUGGAUCAGCUUGCAUAGUAUUUAGUA,0.00808 ± 0.0034
3,UCCUGCUAGUCCUUGCAUAGUAUUUAGUUA,0.00428 ± 0.0023
4,UCCUGGUUCAGCUUGCAUAGUUUUUAGUUA,0.00498 ± 0.0023
5,UCCUGGUACAGCAAGCAUAGUAUUUAGUUA,0.00653 ± 0.0021
6,UCCUGGAUCUCGUUGCAUAGUAUUUAGUUA,0.0466 ± 0.011
7,UCCUGGAUGAGCUUGCUUAGUAUUUAGUUA,0.00629 ± 0.0027
8,UCCUGGAUCAGCUUGCGUAGUAUUUAGUUA,0.0111 ± 0.0032
9,UCCUGGAUGUCGUUCGCAUAGUAUUUAGUUA,0.00486 ± 0.0031
10,UCCUGGAACAGCUUGCAUACUAUUUAGUUA,0.00571 ± 0.0014
11,UCCUGGAUGUGCAAGCAUAGUAUUUAGUUA,0.00427 ± 0.0022
12,UCCUCCUUCAGCUUGGAUAGUAUUUAGUUA,0.0562 ± 0.013
13,UCCUCGUACAGCUUGGAUAGUAUUUAGUUA,0.0441 ± 0.0092
14,UCCUCCUACAGCAUGCAAAGUAUUUAGUUA,0.0492 ± 0.017
15,UCCUGGAUGUGCUUGCAUAGUAUUUAGUCA,0.00263 ± 0.0019
16,UCCUGGAACAGCUUGCAUAGUAUUAGUUA,0.00229 ± 0.0021
17,UCCUGCUACAGGAAGCAUAGUAUUUAGUAA,0.00302 ± 0.0027
18,UCCUGGAUGAGCUUGCAUAGUAUUUAGUGA,0.00681 ± 0.0032
19,UCCUGGAACAGCUAGCAUAGUAUUUAGUAA,0.00289 ± 0.0015
20,UCCUGGAUGAGCUUUGCAUAGUAUUUAGUUA,0.0107 ± 0.0037
